Bioassay records from PubChem BioAssay.
G9a inh: G9a (human) methyltransferase inhibition | Q96KQ7 | G9a H3K9 monomethylation, AlphaScreen, 2 h | Potency, µM (doses to about 102 µM), without a hit: top-dose activity, negative = inhibition, most hits filed as inhibitors | actives 8.8% (n = 350,000) | AID 504332; also: % is scaled to controls: 0 for no effect and ±100 for the full control effect; nearly all actives have a fitted effect of over 75% in size
Target sequence (Q96KQ7 913-1193 limits assumed): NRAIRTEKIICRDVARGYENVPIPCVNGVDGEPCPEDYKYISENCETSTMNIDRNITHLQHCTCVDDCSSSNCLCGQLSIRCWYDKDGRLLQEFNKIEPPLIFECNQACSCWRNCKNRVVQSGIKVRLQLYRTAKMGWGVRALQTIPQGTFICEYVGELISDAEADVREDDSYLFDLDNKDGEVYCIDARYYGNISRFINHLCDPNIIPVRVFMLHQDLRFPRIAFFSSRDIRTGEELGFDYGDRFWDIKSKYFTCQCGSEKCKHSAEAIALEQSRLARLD
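AlphaScreen read-out: biotin-H3K9 peptide (500 nM) methylation by 20 nM enzyme with 20 uM SAM, 2 h at room temperature after 15 min compound preincubation; anti-monomethyl H3K9 antibody plus donor/acceptor beads, 10 min dark.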
JMJD2A Tudor: inhibitors of human JMJD2A Tudor domain; O75164; AlphaScreen JMJD2A-Tudor / H3K4me3 peptide binding; Potency, µM (series often up to 114 µM), for the others: at the highest dose activity change, negative = inhibition, most hits filed as inhibitors; actives 4.4% (n = 390,000); AID 504339; also: % is scaled to controls: 0 for no effect and ±100 for the full control effect; nearly all actives have a fitted effect of over 50% in size
Sfp inh: inhibitors of Bacillus subtilis Sfp phosphopantetheinyl transferase | Biochemical Sfp PPTase activity, qHTS | Potency, µM, for inactives: largest response in the series, negative = inhibition, most hits filed as inhibitors | actives 3.5% (n = 310,000) | AID 1490;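 also: the enzyme is Sfp with the accession as filed and its product quenches rhodamine fluorescence; 0% = enzyme reaction without inhibitor and -100% = no enzyme wells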
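Step 1, compound plus 15 nM Sfp-PPTase, 15 min, room temperature. Step 2, add rhodamine-CoA (5 uM) and BHQ-2-YbbR (12.5 uM). Step 3, read 525/598 nm fluorescence at 0 and 30 min.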
L3MBTL1 inh: blocks human L3MBTL1 | Q9Y468 | AlphaScreen L3MBTL1–H3K9me1 peptide binding | Potency, µM (highest dose often 57.1 µM), inactives show top-dose activity, negative = inhibition, actives largely listed as inhibitors | actives 0.66% (n = 230,000); also: % is scaled to controls: 0 for no effect and ±100 for the full control effect; nearly all actives have a fitted effect of over 60% in size
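AlphaScreen proximity signal between nickel-chelate acceptor and streptavidin donor beads (final 10 ug/mL) reports binding of 50 nM L3MBTL1 to 75 nM biotin-H3 K9me1 peptide; complex incubated with compounds 30 min at room temperature; cefsulodin titration as control.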
HP1b chromo inh: inhibitors of HP1-beta chromodomain binding to methylated histone tails; AlphaScreen HP1-beta / biotin-H3K9me3 peptide binding; Potency, µM (top dose mostly 114 µM), for inactives: at the top dose activity change, negative = inhibition, actives largely listed as inhibitors; actives 0.56% (n = 390,000); also: nearly all actives have a fitted effect of over 70% in size
Target sequence (P83916 whole entry, looked up): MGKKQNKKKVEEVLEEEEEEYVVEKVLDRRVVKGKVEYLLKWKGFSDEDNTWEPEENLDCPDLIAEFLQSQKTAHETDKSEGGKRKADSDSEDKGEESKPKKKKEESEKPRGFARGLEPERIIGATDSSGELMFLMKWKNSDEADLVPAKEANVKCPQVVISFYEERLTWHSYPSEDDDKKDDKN
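HP1-beta protein (50 nM final) preincubated 30 min at room temperature with biotinylated H3(1-18)K9me3 peptide (50 nM) in PBS pH 7.4, 0.01% Tween-20, then compound added for 30 min. AlphaScreen streptavidin donor/nickel chelate acceptor beads (10 ug/mL final), 30 min dark, luminescence read.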
BAZ2B block: inhibitors of human BAZ2B bromodomain; actives 4.4% (n = 360,000); Potency, µM (titrated, usually from 114 µM), without a hit: at the top dose activity change, negative = inhibition, usual class: inhibitors; AlphaScreen BAZ2B-H3K14Ac peptide displacement; Q9UIF8; also: % is scaled to controls: 0 for no effect and ±100 for the full control effect; nearly all actives have a fitted effect of over 60% in size
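AlphaScreen luminescence quantifies BAZ2B engagement of H3K14Ac peptide; the protein and biotinylated peptide are both at 50 nM final, buffer PBS pH 7.4 with 0.01% Tween-20, all steps at room temperature.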
The depositor's hits bear a star; ? = inconclusive; · = no result given; [ ] = remark or other dose. In the library only some 12% were active in any assay of this set; here they are far more common. Calls follow the shape of the dose curve; as a rule, active = well fitted curve in the direction sought with a large enough effect; inconclusive = small, poorly fitted or top-dose-only effect, or another doubt; inactive = no such curve, though single readings can be large; an effect the other way counts as inactive or inconclusive. Potency is read from the fitted curve at half-maximal effect.

SMILES	G9a inh	JMJD2A Tudor	Sfp inh	L3MBTL1 inh	HP1b chromo inh	BAZ2B block
COc1ccc(S(=O)(=O)NCC(c2cccnc2)N2CCN(c3ccccc3)CC2)cc1C (stereo unspecified)	50.1µM*	?	-0.1%	·	-12.9%	?
CCOC(=O)c1ccccc1NC(=O)N1CCC(CN2CCOCC2)CC1	3.7%[59 µM]	-24.4%	·	·	1.8%	1.1%
CCCOC(=O)c1c(NC(=O)C(C)Sc2nc(-c3ccccc3)cc(C(F)(F)F)n2)sc(C(=O)N(C)C)c1C (stereo unspecified)	11.2µM*	-14.1%	·	·	9.7%	-1.4%
COC(=O)C(N)Cc1ccc(O)c(O)c1 (stereo unspecified)	?	-15.3%	-23.5%	·	0.4%	-30.9%
CCOC(=O)N1CCc2c(sc3c2c(=O)n(Cc2ccccc2)c(=O)n3Cc2ccccc2Cl)C1	?	-18.2%	·	·	18.9%	?
O=S(=O)(c1ccc(Cl)cc1)N1CCN(c2nc(-c3ccccc3)nc3ccccc23)CC1	·	-14.2%	·	·	31.2%	·
COc1ccc(C2C3=C(CC(C)(C)CC3=O)N(CC(=O)O)C3=C2C(=O)CC(C)(C)C3)cc1OC	70.8µM*	8.6%	13.8%	1.2%	49.1%	-19.4%
O=c1oc2ccc3ccccc3c2cc1-c1nc2c(s1)CCc1ccccc1-2	·	50.0%[57.1 µM]	·	·	48.4%[57 µM]	·
CCN(CC)C(=O)Oc1ccc(Cl)c2cccnc12	31.3%	-2.8%	19.3%	6.5%	-4.6%	-13.1%
O=C(Nc1cccc(-c2nc3ncccc3o2)c1)c1ccc(-c2cccc(Cl)c2Cl)o1	?	-11.1%	·	·	17.3%	?
CCOC(=O)NC(=O)/C(C#N)=N\Nc1cccc(Cl)c1	?	-28.6%	11.5%	·	-16.4%	?
CSCc1ccc(C(=O)N2CCCC(Nc3ccc4c(c3)OCCO4)C2)o1 (stereo unspecified)	79.4µM*	-22.8%	-5.4%	·	14.4%	-34.6%[57.1 µM]
C#CCOCCOCCOCCNc1nc(N2CCN(C(=O)[C@H](CCCCN)n3cc([C@@H](N)CO)nn3)CC2)nc(N2CCN(C(=O)[C@H](Cc3cc4ccccc4[nH]3)n3cc([C@@H](N)Cc4ccc(O)cc4)nn3)CC2)n1	-3.8%[12.7 µM]	·	-2.7%	?	·	31.6µM*
Cc1cccc(OCCCCn2c(C3CC(=O)N(c4ccc(C)cc4C)C3)nc3ccccc32)c1 (stereo unspecified)	?	?	·	·	-0.6%	?
CCCN(CCC)c1ccc(CC(=O)NC(C)Cc2ccccc2)cc1 (stereo unspecified)	10µM*	?	-1.8%	?	-36.1%	?
Oc1ccc(CCNc2c3ccccc3nc3ccccc23)cc1O	-1.2%[0.501 µM]	28.2µM*	?	-12.8%[2.29 µM]	14.1%	?
O=c1[nH]c(-[n+]2ccc3ccccc3c2)c(/C=N/N=C(\[O-])c2ccccc2)s1	?	-9.3%	-3.8%	·	35.2%	-17.9%
CCCn1c(N2CCN(CC(=O)c3c(C)n(C)c4ccccc34)CC2)nc2c1c(=O)[nH]c(=O)n2C	-37.5%	-13.7%	-2.5%	7.3%	6.6%	1.2%
CSc1nc2c(c(=O)[nH]c(=O)n2C)n1Cc1ccccc1Cl	·	-13.8%	7.7%	-4.6%	16.9%	-3.0%
CCN1C(=NCCCCO)N[C@@H](c2ccccc2)C(C(=O)OC)=C1C	18.8%[12.7 µM]	·	14.4%	·	·	1.0%
Cn1c(=O)[nH]c(=O)c2c1nc(N1CCOCC1)n2Cc1ccccc1	0.5%[59 µM]	-5.9%	·	·	30.9%	3.9%
CC1=C(C(N)=O)C(c2ccccc2[N+](=O)[O-])n2ncnc2N1 (stereo unspecified)	28.2µM*	39.8µM*	39.8µM*	·	?	-0.6%
CC(=O)N[C@H]1CSSC[C@@H](C(=O)N2CCC[C@H]2C(=O)N2CCC[C@H]2C(=O)N[C@@H](CCCCN)C(=O)N[C@@H](CC(=O)O)C(N)=O)NC(=O)CNC(=O)[C@H](Cc2c[nH]c3ccccc23)NC(=O)[C@H](CCCNC(=N)N)NC(=O)[C@@H](Cc2ccc3ccccc3c2)NC(=O)[C@H](Cc2cnc[nH]2)NC(=O)[C@H](CCC(=O)O)NC1=O	·	·	6.7%	·	·	·
CCN(CC)c1ccc(/C=N/N2CCOCC2)cc1	11.2µM*	?	-0.3%	-5.2%	?	?
COc1ccc(-n2nnnc2SCC(=O)NCCc2ccccc2)cc1OC	22.4µM*	-2.7%	8.3%	0.7%	32.1%	?
CC(=O)Oc1c(S(=O)(=O)c2ccc(C)cc2)c(C)nn1-c1ccccc1	11.2µM*	-30.6%	11.5%	3.7%	26.4%	-21.9%
CCOc1ccc2nc(SCC(=O)Nc3cccc(S(=O)(=O)NC4=NCCCCC4)c3)[nH]c2c1	44.7µM*	-29.5%	-21.7%	1.9%	9.8%	-16.2%
